This is a sample that favours compounds with a hit; in the whole collection about 4.1% have one here.
DAX1 inh-1 = DAX1 (NR0B1) inhibitors on StAR promoter, primary screen, cell-based, luminescence, SF-1 (NR5A1), full-length DAX-1; 1.1% of 370,000 active; AID 652010, 2013; HEK293T StAR-luciferase reporter, SF-1/DAX-1 repression relief; inhibition, % at 6.8 µM;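 active = inhibition above the mean over all tested compounds plus 3 SD, cut at about 3.6% in these data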;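 note: 0% = DAX-1 cells with DMSO and 100% = cells lacking DAX-1 with DMSO; higher inhibition means more luminescence from relief of DAX-1 repression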
hgDAF-12 ag = H. glycines DAF-12 receptor agonists, primary screen, cell-based, luminescence, HEK293, GAL4 fusion, UAS-luciferase. HEK293 GAL4-hgDAF12 UAS-luciferase reporter, agonist luminescence; normalized to butyrate control. activation, % at 6.8 µM. 1.8% of 370,000 active;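 active = activation above a cutoff set at the mean of all screened compounds plus 3 SD, cut at about 10% in these data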;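 note: 0% = DMSO wells and 100% = sodium butyrate wells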
hcDAF-12 act = H. contortus DAF-12 nuclear receptor activators, primary screen, cell-based, luminescence, HEK293, lit1-tk-luc reporter | HEK293 hcDAF-12 lit1-tk-luc reporter; 0% DMSO, 100% Δ7-dafachronic acid | activation, % at 6.8 µM | 1.4% of 370,000 active;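 active = activation above the mean of all tested compounds plus 3 SD, cut at about 5.5% in these data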;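 note: 100% = response to 3 µM Δ7-dafachronic acid high control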
ssDAF12 agonist = S. stercoralis DAF-12 nuclear receptor activators, primary screen, cell-based, luminescence, HEK293, GRIP1 co-expression, lit1-tk-luc; Nuclear hormone receptor DAF-12 (Strongyloides stercoralis); HEK293 ssDAF-12/GRIP1 lit1-tk-luc reporter; % of 3 µM dafachronic acid response; activation, % at 6.8 µM; 1% of 370,000 active; AID 652126, 2013;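 active = activation above the mean over all tested compounds plus 3 SD, cut at about 0.9% in these data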;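 note: 0% = DMSO-only wells and 100% = 3 µM delta7-dafachronic acid wells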
DAX1 inh-2 = DAX1 (NR0B1) inhibitors, primary screen, cell-based, HEK293, Gal4-DAX1, luciferase luminescence; HEK293 Gal4-DAX1 luciferase reporter; inhibition, % at 6.75 µM; 0.99% of 340,000 active;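 active = inhibition above the mean over all tested compounds plus 3 SD, cut at about 4.2% in these data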;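 note: 0% = DAX1-transfected cells with DMSO and 100% = empty-vector control cells with DMSO; inhibition shows as a rise in luminescence from relieved DAX1 repression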
Target sequence (P51843 207-470 limits assumed): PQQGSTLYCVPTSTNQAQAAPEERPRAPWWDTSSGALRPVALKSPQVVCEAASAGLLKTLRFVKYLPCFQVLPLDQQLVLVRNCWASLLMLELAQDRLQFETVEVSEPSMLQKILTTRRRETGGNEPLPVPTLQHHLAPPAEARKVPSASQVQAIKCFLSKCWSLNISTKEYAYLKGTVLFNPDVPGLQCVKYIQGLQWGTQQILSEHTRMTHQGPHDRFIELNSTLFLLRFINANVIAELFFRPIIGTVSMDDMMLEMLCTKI
DAX1 conf = DAX1 (NR0B1) inhibitors relieving SF-1 repression, confirmation, cell-based, luminescence, HEK293T, full-length DAX-1, SF-1 activated StAR promoter. shares compounds with DAX1 inh-1. HEK293T StAR-promoter luciferase reporter, SF-1/DAX-1 repression. inhibition, % at 6.8 µM. 87% of 2,400 active. AID 652134, 2013;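 active = inhibition above the average of every tested compound plus 3 SD, cut at about 3.8% in these data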;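 note: 0% = DAX-1 cells with DMSO and 100% = no DAX-1 control cells with DMSO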
Target sequence (P51843 whole entry, looked up): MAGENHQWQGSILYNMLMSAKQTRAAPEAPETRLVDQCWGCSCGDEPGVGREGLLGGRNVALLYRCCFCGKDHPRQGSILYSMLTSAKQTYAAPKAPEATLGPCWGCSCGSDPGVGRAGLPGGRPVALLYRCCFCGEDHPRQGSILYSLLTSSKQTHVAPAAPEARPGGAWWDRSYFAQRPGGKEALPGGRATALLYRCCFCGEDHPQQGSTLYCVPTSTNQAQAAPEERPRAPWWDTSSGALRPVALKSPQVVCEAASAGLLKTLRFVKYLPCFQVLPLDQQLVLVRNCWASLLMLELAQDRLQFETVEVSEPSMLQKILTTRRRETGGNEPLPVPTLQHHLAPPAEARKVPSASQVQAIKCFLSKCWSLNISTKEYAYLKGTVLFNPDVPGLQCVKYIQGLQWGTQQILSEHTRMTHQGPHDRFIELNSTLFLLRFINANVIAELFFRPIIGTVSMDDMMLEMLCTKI
SF1 AF2mut Luc = StAR reporter signal changes without DAX1, counter-screen for DAX1 inhibitor project, cell-based, luminescence, AF-2 mutant SF-1, transactivation; HEK293 StAR-luciferase, SF-1 AF2 mutant; shares compounds with DAX1 inh-1; inhibition, % at 6.8 µM; 78% of 2,400 active;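 active = inhibition above the mean of all tested compounds plus 3 SD, cut at about 3% in these data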;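 note: 0% = DAX-1 transfected cells with DMSO and 100% = cells without DAX-1 with DMSO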
LXRb hcDAF ctr = LXR agonists, Gal4 luciferase reporter, confirmation, counter-screen for hcDAF-12 agonist project, cell-based, luminescence, HEK293, H. contortus campaign; 3,400 tested, under 10 active; shares compounds with hcDAF-12 act; activation, % at 6.8 µM; HEK293 Gal4-LXR tk-luc reporter, 24 h; normalized: DMSO 0%, positive control 100%;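 active = mean percent activation of the reporter above a cutoff set as the average over tested compounds plus their standard deviation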
hcDAF12 ag = H. contortus DAF-12 receptor agonists, confirmation, cell-based, luminescence, HEK293, lit1-tk-luc, triplicate; shares compounds with hcDAF-12 act; HEK293 hcDAF-12 lit1-tk-luc reporter; % of Δ7-dafachronic acid response; activation, % at 6.8 µM; 61% of 3,400 active;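 active = mean activation across triplicate tests above the threshold derived from the earlier primary screen, cut at about 5.5% in these data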;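 note: 0% = DMSO only wells and 100% = 3 µM Δ7-dafachronic acid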
Active calls of the source: *; nt = not tested or not shown.

SMILES | DAX1 inh-1 | hgDAF-12 ag | hcDAF-12 act | ssDAF12 agonist | DAX1 inh-2 | DAX1 conf | SF1 AF2mut Luc | LXRb hcDAF ctr | hcDAF12 ag
Nc1nc(=S)c2ncn(C3OC(CO)CC3O)c2[nH]1 (stereo unspecified) | -1 | 2 | -2 | 0 | 3 | nt | nt | nt | nt
CN1C(=O)c2cc(NC(=O)Cc3cccs3)ccc2OC[C@@H]2O[C@@H](CC(=O)N[C@H]3CCN(Cc4ccccc4)C3)CC[C@@H]21 | 0 | 2 | -2 | -1 | nt | nt | nt | nt | nt
Cc1cc(NS(=O)(=O)c2ccc(NC(=O)CSc3nnc(-c4ccccn4)n3-c3ccccc3)cc2)nc(C)n1 | -1 | 3 | -1 | -1 | nt | nt | nt | nt | nt
COC1=C[C@H](C(=O)N[C@H]2CCCC[C@@H]2NC(C)=O)[C@@]2(C)Cc3ccccc3[C@H]2CC1=O | -1 | -2 | -1 | -2 | nt | nt | nt | nt | nt
Cc1cc(N2CCN(C(=O)OC(C)(C)C)C[C@@H]2C)ccc1Br | -2 | 3 | -1 | -1 | nt | nt | nt | nt | nt
Cc1cccc(OCCn2c(=O)sc3ccccc32)c1 | 1 | 8 | 1 | 0 | 1 | nt | nt | nt | nt
COc1ccc([C@H]2C[C@@H](n3cc(COC(=O)c4ccccc4)nn3)[C@H](O)CN2C(=O)C2CCCCC2)cc1 | -1 | 2 | -1 | -1 | 1 | nt | nt | nt | nt
COc1ccc(-c2cc3c(nn2)-c2ccccc2C3=O)cc1 | 4.5* | 12* | 9.4* | 2.4* | 1 | -2 | -3 | 0 | 1
COCC(=O)N1CCC(Oc2ccc(C(=O)N3C[C@@H]4CCC[C@H]3C4)cc2)CC1 | 0 | 0 | -2 | -2 | 0 | nt | nt | nt | nt
O=C(N/N=C/c1sc(=O)[nH]c1-[n+]1ccc2ccccc2c1)c1ccccc1[O-] | 4.9* | 5 | 8.4* | 1 | 1 | 0 | 1 | 0 | 2
O=C(COc1cccnc1[N+](=O)[O-])N1CCc2ccccc21 | 0 | 1 | 1 | 0 | 0 | nt | nt | nt | nt
Oc1ccccc1/C=C/c1noc(-c2ccccc2O)n1 | 6.1* | 18* | 15* | 3.9* | 7.5* | 13* | 9.3* | 1 | 12*
COc1cccc(C(=O)N[C@H](C(=O)N2CCC[C@H]2C(=O)NCCc2ccccc2Cl)c2ccccc2)c1 | -1 | -2 | 1 | -2 | nt | nt | nt | nt | nt
Cc1ccn2c(CC(C)(C)C)c(-c3ccc(F)cc3)nc2c1 | 5.6* | 10 | 6.7* | 1 | 3 | 8.8* | 6.6* | 1 | 4
Cc1oc(-c2ccccc2Cl)nc1CS(=O)CC(=O)NCc1ccco1 (stereo unspecified) | 0 | 1 | 0 | -1 | 1 | nt | nt | nt | nt
Cc1ccccc1N=CC1=C(O)c2ccccc2C1=O | 5.5* | 11* | 15* | 2.1* | -3 | 5.8* | -1 | 1 | 8.3*
CCC[C@H]1[C@@H](OC(=O)NCc2ccc(OC)c(OC)c2)CC[C@@]23CCCN2C(=O)CCC[C@@H]13 | nt | 1 | 0 | -2 | nt | nt | nt | nt | nt
COCCn1c(C)cc(C(=O)COC(=O)c2cccnc2SC)c1C | 5.8* | 9 | 7.7* | 0 | 2 | 16* | 5.6* | 2 | 9.4*
Cc1ccc(C2=NN(S(C)(=O)=O)C(c3ccc4c(c3)OCO4)C2)cc1 (stereo unspecified) | 5.4* | 21* | 13* | 0.9* | 1 | 19* | 9.0* | 2 | 14*
C[C@H]1[C@@H](OC(=O)Nc2ccc(Br)cc2)CC[C@@]23CCCN2C(=O)CCC[C@@H]13 | nt | -2 | -2 | -2 | nt | nt | nt | nt | nt
O=C(Nc1ncccc1O)c1ccc2ccccc2c1 | 10* | 12* | 9.9* | 0 | 0 | 14* | 7.4* | 1 | 6.9*
O=C(CCN1CCC(c2ccccc2)C1)c1cccs1 (stereo unspecified) | 0 | -1 | -1 | -1 | 0 | nt | nt | nt | nt
O=C(NCc1ccccc1)O[C@H]1CC[C@@]23CCCN2C(=O)CCC[C@H]3C1 | nt | 2 | -2 | -2 | nt | nt | nt | nt | nt
COc1cccc(-c2nc(-c3cccs3)no2)c1 | 5.3* | 26* | 15* | 4.0* | 3 | 17* | 11* | 2 | 16*
CC1CCC(NC(=O)C(=O)Nc2ccc3c(c2)OCO3)CC1 (stereo unspecified) | 7.8* | 5 | 7.0* | 0 | 2 | 8.9* | 8.8* | 1 | 5.7*
SMILES | DAX1 inh-1 | hgDAF-12 ag | hcDAF-12 act | ssDAF12 agonist | DAX1 inh-2 | DAX1 conf | SF1 AF2mut Luc | LXRb hcDAF ctr | hcDAF12 ag
O=C(OCc1nc2ccccc2s1)c1ccco1 | 4.9* | 11* | 9.1* | 1 | 1 | 7.4* | 4.7* | 1 | 8.6*
CSCCC(NC(=O)c1cccc([N+](=O)[O-])c1)c1nc2ccccc2[nH]1 (stereo unspecified) | -1 | 0 | 0 | -1 | -1 | nt | nt | nt | nt
CCCCn1c(N)c(N(CCOC)C(=O)c2ccc(Br)o2)c(=O)[nH]c1=O | 0 | 3 | -1 | 0 | -1 | nt | nt | nt | nt
Cc1ccc(N=Nc2cc(C)ccc2N)cc1 | 4.7* | 17* | 20* | 2.8* | 0 | 18* | 8.1* | 2 | 22*
O=c1[nH]c(COc2ccc(Cl)cc2Br)nc2ccccc12 | 7.1* | 12* | 8.7* | 0 | 2 | 8.8* | 8.9* | 1 | 3
CCCCOCCCNC(=O)C[C@@H]1C(=O)N(CCc2ccc(Cl)cc2)C2=CCCCC[C@]21C(=O)OC | -1 | -5 | -2 | -1 | nt | nt | nt | nt | nt
N#C/C(=C\c1ccco1)c1nc2ccccc2s1 | 5.1* | 17* | 15* | 2.5* | 4 | 14* | 9.1* | 2 | 11*
Cc1ccc2[nH]cc(CCNS(=O)(=O)c3ccc(F)cc3)c2c1 | 0 | -1 | -1 | -1 | -2 | nt | nt | nt | nt
